In PubChem BioAssay (NCI) one finds growth inhibition data, which are given here for ten compounds.

About 79,000 compounds went through this panel and 15% of them were active in at least one assay; those are over-represented in the sample as a whole. Unmarked numbers belong to inactive results. Calls of active or inactive are those of the source. No stated cut-off is given here; in the data, active means growth inhibition above about 70%; inactive means the rest. Where a SMILES comes first, the peptide text is derived from it. [ ]: non-standard residue; d: D form. The star is where a group is joined. mTyr = N[CH](Cc1cccc(O)c1)C(=O)O; Cbz = O=C(OCc1ccccc1)*; OBn = c1ccc(CO*)cc1

Experiment [1] in a line: NCI Yeast Anticancer Drug Screen. Data for the rad50 strain (AID 155).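 Further: 0% = growth of vehicle-only cultures of the same strain.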 Particulars: S. cerevisiae rad50 strain growth inhibition, stronger effect = higher value. Summed up:
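Yeast carrying a defined DNA repair defect were exposed to test compounds, and growth was compared with vehicle-treated controls to give percent inhibition.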

The nature of experiment [2]: NCI Yeast Anticancer Drug Screen. Data for the mec2-1 strain (AID 157). As to conditions: S. cerevisiae mec2-1 strain, stronger effect = higher value. Summed up:
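Growth inhibition is read against vehicle-treated controls after compound exposure of the mec2-1 yeast strain, which is defective in DNA damage repair or cell cycle control.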

Experiment [3] can be described thus: NCI Yeast Anticancer Drug Screen. Data for the sgs1 mgt1 strain (AID 161).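 Further: 0% = growth of cultures given vehicle only.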 As to conditions: S. cerevisiae sgs1 mgt1 strain, stronger effect = higher value. Summed up:
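Yeast cells carrying a defined DNA-repair defect were exposed to test compounds. Growth inhibition was measured relative to vehicle-treated controls.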

Experiment [4] is described as follows: NCI Yeast Anticancer Drug Screen. Data for the cln2 rad14 strain (AID 165).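 Further: 0% = growth equal to vehicle treated cultures.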 As to conditions: S. cerevisiae cln2 rad14 strain, stronger effect = higher value. Summed up:
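Growth inhibition, relative to vehicle-treated controls, is the read-out. The test organism is a yeast strain with defined genetic alterations, cln2 rad14.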

The nature of experiment [5]: NCI Yeast Anticancer Drug Screen. Data for the bub3 strain (AID 167). As to conditions: S. cerevisiae bub3 mutant strain, stronger effect = higher value. Summed up: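 Compounds were applied to a genetically altered yeast strain carrying a cell-cycle control defect. Growth inhibition was scored against vehicle-treated controls.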
The nature of experiment [6]: NCI Yeast Anticancer Drug Screen. Data for the mlh1 rad18 strain (AID 175). As to conditions: S. cerevisiae mlh1 rad18 strain growth inhibition, stronger effect = higher value. Summed up:
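Cells of a genetically altered yeast strain, deficient in DNA damage repair, were treated with compound. Their growth was then compared with that of vehicle-treated cultures to give inhibition.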

Where [7] appears, read: at 5.0 µM (retest, dose inferred, filed as 0.5).
The mark [8] stands for this setting: at 50.0 µM (retest, dose inferred, filed as 5.0).

With `CC12CCC(c3sc(N)c(C#N)c31)C2(C)C` (stereo not given), the growth inhibition in experiment [1] (setting [7]) was -14%; in experiment [1] (setting [8]), -34%; in experiment [1] (at 50.0 µM) it was 39%; in experiment [2] (setting [7]) it was -2%; in experiment [2] (setting [8]), -25%; in experiment [2] (at 50.0 µM), 60.2%. Also, the growth inhibition is -13% in experiment [3] (setting [7]); -4% in experiment [3] (setting [8]); 34.5% in experiment [3] (at 50.0 µM); 3% in experiment [4] (setting [7]); 1% in experiment [4] (setting [8]); 13.8% in experiment [4] (at 50.0 µM). In addition, the growth inhibition was -15% in experiment [5] (setting [7]); -20% in experiment [5] (setting [8]); 31.7% in experiment [5] (at 50.0 µM); -36% in experiment [6] (setting [7]); -9% in experiment [6] (setting [8]); 43.8% in experiment [6] (at 50.0 µM).
Regarding `COC(=O)C(Cc1cccc(O)c1)NC(=O)C(CC(=O)OCc1ccccc1)NC(=O)OCc1ccccc1` (stereo not given) (Cbz-Asp(OBn)-[mTyr]-OMe; configuration not given here), the growth inhibition was -12% in experiment [1] (setting [7]); 70% (active) in experiment [1] (setting [8]); 77.2% (active) in experiment [1] (at 50.0 µM); -6% in experiment [2] (setting [7]); 21% in experiment [2] (setting [8]); 74.8% (active) in experiment [2] (at 50.0 µM). In addition, the growth inhibition in experiment [3] (setting [7]) is 2%; in experiment [3] (setting [8]), 87% (active); in experiment [3] (at 50.0 µM) it was 85.7% (active); in experiment [4] (setting [7]), 9%; in experiment [4] (setting [8]) it was 64%; in experiment [4] (at 50.0 µM), 89.8% (active). Moreover, the growth inhibition was -10% in experiment [5] (setting [7]); 55% in experiment [5] (setting [8]); 91% (active) in experiment [5] (at 50.0 µM); -4% in experiment [6] (setting [7]); 75% (active) in experiment [6] (setting [8]); 80.9% (active) in experiment [6] (at 50.0 µM).
With `CC(C)C(=O)/C=C/c1c(Cl)cccc1Cl`, the growth inhibition was 22% in experiment [1] (setting [7]); 26% in experiment [1] (setting [8]); 26.6% in experiment [1] (at 50.0 µM); 14% in experiment [2] (setting [7]); 22% in experiment [2] (setting [8]); 41.9% in experiment [2] (at 50.0 µM). The growth inhibition is 11% in experiment [3] (setting [7]); 20% in experiment [3] (setting [8]); 48.4% in experiment [3] (at 50.0 µM); 16% in experiment [4] (setting [7]); 28% in experiment [4] (setting [8]); 46% in experiment [4] (at 50.0 µM). The growth inhibition is 22% in experiment [5] (setting [7]); 18% in experiment [5] (setting [8]); 54.9% in experiment [5] (at 50.0 µM); 19% in experiment [6] (setting [7]); 21% in experiment [6] (setting [8]); 43.6% in experiment [6] (at 50.0 µM).
Turning to `Nc1ccccc1[S][Sn]([c]1ccccc1)([c]1ccccc1)[c]1ccccc1`, the growth inhibition was 99% (active) in experiment [1] (setting [7]); 98% (active) in experiment [1] (setting [8]); 98.5% (active) in experiment [1] (at 50.0 µM); 99% (active) in experiment [2] (setting [7]); 98% (active) in experiment [2] (setting [8]); 98.5% (active) in experiment [2] (at 50.0 µM). In addition, the growth inhibition was 99% (active) in experiment [3] (setting [7]); 99% (active) in experiment [3] (setting [8]); 98.5% (active) in experiment [3] (at 50.0 µM); 98% (active) in experiment [4] (setting [7]); 98% (active) in experiment [4] (setting [8]); 98% (active) in experiment [4] (at 50.0 µM). Also, the growth inhibition in experiment [5] (setting [7]) was 97% (active); in experiment [5] (setting [8]), 99% (active); in experiment [5] (at 50.0 µM), 98.3% (active); in experiment [6] (setting [7]), 99% (active); in experiment [6] (setting [8]) it was 99% (active); in experiment [6] (at 50.0 µM) it was 98.3% (active).
Turning to `COc1cc2c[n+](C)c3c4cc(OC)c(OCc5ccccc5)cc4c(OCc4ccccc4)cc3c2cc1OC`, the growth inhibition in experiment [1] (setting [7]) was 33%; in experiment [1] (setting [8]), 96% (active); in experiment [1] (at 50.0 µM), 59.4%; in experiment [2] (setting [7]) it was 14%; in experiment [2] (setting [8]) it was 93% (active); in experiment [2] (at 50.0 µM), 53.7%. Also, the growth inhibition in experiment [3] (setting [7]) was 0%; in experiment [3] (setting [8]) it was 94% (active); in experiment [3] (at 50.0 µM) it was 51.1%; in experiment [4] (setting [7]), 5%; in experiment [4] (setting [8]), 91% (active); in experiment [4] (at 50.0 µM), 96.6% (active). Besides, the growth inhibition in experiment [5] (setting [7]) was 16%; in experiment [5] (setting [8]), 95% (active); in experiment [5] (at 50.0 µM), 93.5% (active); in experiment [6] (setting [7]), 18%; in experiment [6] (setting [8]), 95% (active); in experiment [6] (at 50.0 µM), 65.8%.
In the case of `O=C1c2ccccc2/C=C\C(c2ccccc2)=N/N1c1ccccc1Cl`, the growth inhibition in experiment [1] (setting [7]) is 7%; in experiment [1] (setting [8]) it was 52%; in experiment [1] (at 50.0 µM), 84.8% (active); in experiment [2] (setting [7]), 0%; in experiment [2] (setting [8]), 69%; in experiment [2] (at 50.0 µM) it was 83.5% (active). The growth inhibition in experiment [3] (setting [7]) was 9%; in experiment [3] (setting [8]), 81% (active); in experiment [3] (at 50.0 µM), 83.8% (active); in experiment [4] (setting [7]), -2%; in experiment [4] (setting [8]) it was 37%; in experiment [4] (at 50.0 µM), 60.2%. Also, the growth inhibition in experiment [5] (setting [7]) was -4%; in experiment [5] (setting [8]) it was 52%; in experiment [5] (at 50.0 µM), 85.2% (active); in experiment [6] (setting [7]), 7%; in experiment [6] (setting [8]) it was 48%; in experiment [6] (at 50.0 µM) it was 84.7% (active).
As for `CCCCCC[C@@H](O)C/C=C\CCCCCCCC(=O)OCCCC`, the growth inhibition in experiment [1] (setting [7]) is -2%; in experiment [1] (setting [8]), -7%; in experiment [1] (at 50.0 µM), 23.6%; in experiment [2] (setting [7]) it was -4%; in experiment [2] (setting [8]), -7%; in experiment [2] (at 50.0 µM), 26.1%. In addition, the growth inhibition in experiment [3] (setting [7]) is -1%; in experiment [3] (setting [8]) it was -5%; in experiment [3] (at 50.0 µM), 23.6%; in experiment [4] (setting [7]) it was -3%; in experiment [4] (setting [8]), -8%; in experiment [4] (at 50.0 µM) it was 75.8% (active). For the same compound, the growth inhibition is -6% in experiment [5] (setting [7]); -7% in experiment [5] (setting [8]); 24.6% in experiment [5] (at 50.0 µM); 0% in experiment [6] (setting [7]); 1% in experiment [6] (setting [8]); 23.9% in experiment [6] (at 50.0 µM).
Regarding `N#C/C(=C\c1ccc(Cl)cc1Cl)C(N)=S`, the growth inhibition in experiment [1] (setting [7]) is -3%; in experiment [1] (setting [8]) it was 78% (active); in experiment [1] (at 50.0 µM), 94.7% (active); in experiment [2] (setting [7]), -4%; in experiment [2] (setting [8]) it was 88% (active); in experiment [2] (at 50.0 µM), 95.2% (active). Besides, the growth inhibition in experiment [3] (setting [7]) was -2%; in experiment [3] (setting [8]), 93% (active); in experiment [3] (at 50.0 µM) it was 98.5% (active); in experiment [4] (setting [7]), -12%; in experiment [4] (setting [8]) it was 82% (active); in experiment [4] (at 50.0 µM) it was 86.8% (active). For the same compound, the growth inhibition in experiment [5] (setting [7]) is -9%; in experiment [5] (setting [8]), 79% (active); in experiment [5] (at 50.0 µM), 89.1% (active); in experiment [6] (setting [7]) it was -11%; in experiment [6] (setting [8]) it was 93% (active); in experiment [6] (at 50.0 µM) it was 95.7% (active).
Turning to `CCOC(=O)C(C=O)(C=O)c1ccccc1`, the growth inhibition in experiment [1] (setting [7]) was 6%; in experiment [1] (setting [8]), 42%; in experiment [1] (at 50.0 µM), 71.5% (active); in experiment [2] (setting [7]), 4%; in experiment [2] (setting [8]) it was 19%; in experiment [2] (at 50.0 µM), 8.5%. In addition, the growth inhibition is 7% in experiment [3] (setting [7]); 18% in experiment [3] (setting [8]); 61% in experiment [3] (at 50.0 µM); 4% in experiment [4] (setting [7]); 24% in experiment [4] (setting [8]); 43.2% in experiment [4] (at 50.0 µM). The growth inhibition was -3% in experiment [5] (setting [7]); 14% in experiment [5] (setting [8]); -36.4% in experiment [5] (at 50.0 µM); -1% in experiment [6] (setting [7]); 32% in experiment [6] (setting [8]); 44.5% in experiment [6] (at 50.0 µM).
Turning to `COc1cc2c(c(C)c1O)[C@H]1COc3ccccc3[C@H]1O2`, the growth inhibition was -24% in experiment [1] (setting [7]); -9% in experiment [1] (setting [8]); 75.2% (active) in experiment [1] (at 50.0 µM); -38% in experiment [2] (setting [7]); -9% in experiment [2] (setting [8]); 77.8% (active) in experiment [2] (at 50.0 µM). The growth inhibition in experiment [3] (setting [7]) is 17%; in experiment [3] (setting [8]) it was 13%; in experiment [3] (at 50.0 µM), 89.9% (active); in experiment [4] (setting [7]) it was 10%; in experiment [4] (setting [8]) it was 11%; in experiment [4] (at 50.0 µM) it was 57%. Further, the growth inhibition is 10% in experiment [5] (setting [7]); 61% in experiment [5] (setting [8]); 83.9% (active) in experiment [5] (at 50.0 µM); -22% in experiment [6] (setting [7]); 10% in experiment [6] (setting [8]); 65.5% in experiment [6] (at 50.0 µM).
